Tb PYK inh: inhibitors of Trypanosoma brucei pyruvate kinase; Q57TT1; TbPYK enzyme, Kinase-Glo Plus ATP luminescence, 45 min; Potency, µM (doses to about 76.8 µM), for the others: at the top dose activity, negative = inhibition, usual class: inhibitors; 0.12% of 410,000 active; AID 624173; further: potency means the concentration at half of the fitted maximal effect; on the % scale 0 is the no-effect control and ±100 the full control effect; nearly all actives have a fitted effect of over 50% in size
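ADP (130 uM final) triggers the TbPYK reaction after compound addition; incubation is 45 min at room temperature. Kinase-Glo Plus is then added and luminescence imaged. Normalized data are fitted to concentration-effect curves.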
RE007 growth inh: less growth of the S. pombe RE007 Vpr strain. S. pombe RE007 Vpr strain, BacTiter-Glo ATP luminescence, 24 h. Potency, µM (doses to about 92.2 µM), for the others: top-dose activity change, negative = less growth, most hits filed as inhibitors. 0.21% of 360,000 active. AID 651644; active means well fitted falling curve with a large enough effect; inconclusive means small, poorly fitted or top-dose-only effect; inactive means no such curve, though single readings can be large or run the other way; further: potency means the concentration at half of the fitted maximal effect; on the % scale 0 is the no-effect control and ±100 the full control effect; nearly all actives have a fitted effect of over 50% in size
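Fission yeast strain RE007, carrying one chromosomally integrated HIV-1 vpr copy, was seeded at OD 0.01 in PMG+AL medium with 23 nL pinned compound. After 24 h at 30 °C and 99% humidity, viability was read by BacTiter-Glo luminescence.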
Shiga inhibitor: blocks Shiga toxin action in Vero cells. Vero cells, Shiga toxin protein synthesis inhibition reporter. inhibition, % at 38.7 µM. 9.2% of 290,000 active; in the data active means inhibition mostly above about 28%, no sharp cut-off; inactive means mostly below about 43%; further: 0% is about no effect
LmPK inh: inhibitors of Leishmania mexicana pyruvate kinase. purified LmPK, Kinase-Glo ATP luminescence, 1 h. Potency, µM (titrated, usually from 57.5 µM), inactives show at the top dose activity change, negative = inhibition, hits mostly inhibitors. 0.37% of 290,000 active; further: potency means the concentration at half of the fitted maximal effect; on the % scale 0 is the no-effect control and ±100 the full control effect
Target sequence (Q27686 whole entry, looked up): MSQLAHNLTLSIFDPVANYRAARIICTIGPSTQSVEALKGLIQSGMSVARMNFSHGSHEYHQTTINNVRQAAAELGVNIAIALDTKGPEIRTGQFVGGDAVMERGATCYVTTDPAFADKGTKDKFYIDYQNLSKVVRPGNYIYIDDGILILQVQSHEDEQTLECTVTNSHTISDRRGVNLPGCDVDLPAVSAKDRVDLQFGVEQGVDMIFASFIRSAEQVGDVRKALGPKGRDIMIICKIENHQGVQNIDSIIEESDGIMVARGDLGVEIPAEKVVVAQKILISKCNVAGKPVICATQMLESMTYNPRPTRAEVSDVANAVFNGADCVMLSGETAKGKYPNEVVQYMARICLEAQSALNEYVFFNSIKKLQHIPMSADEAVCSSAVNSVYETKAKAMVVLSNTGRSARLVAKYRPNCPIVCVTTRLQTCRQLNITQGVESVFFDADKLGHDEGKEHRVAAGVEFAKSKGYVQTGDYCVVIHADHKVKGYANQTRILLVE
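Kinase-Glo luminescence read after 1 h RT reaction of 0.1 nM LmPK with 0.5 mM PEP and 0.1 mM ADP. Activity scaled between uninhibited and enzyme-free controls.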
FBPA Giardia inh: Giardia lamblia aldolase inhibition. A8B2U2. purified Giardia FBPA. Potency, µM (top dose mostly 59.6 µM), for the others: top-dose activity, negative = inhibition, usual class: inhibitors. 0.71% of 290,000 active; further: potency means the concentration at half of the fitted maximal effect; on the % scale 0 is the no-effect control and ±100 the full control effect; nearly all actives have a fitted effect of over 55% in size
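Giardia FBPA (40 nM reagent) was preincubated 10 min at RT with compound (up to 57.5 uM final), then substrate plus GAPDH/TPI/NAD/arsenate coupling system with diaphorase/resazurin was added; resorufin fluorescence (525/598 nm) was read after 20 min.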
Cycloheximide cs: counter-screen for Shiga toxin inhibitors: cycloheximide protein synthesis inhibition. AID 2314. max response, %. cell reporter, cycloheximide protein synthesis inhibition counterscreen. 12% of 300,000 active; in the data active means max response mostly above about 13%, no sharp cut-off; inactive means mostly below about 14%; further: read at 38.3 µM for the half of the compounds with a filed dose; 0% is about no effect
* marks the source's active call; other numbers are inactive results; i = inactive; ? = inconclusive; nt = no result given; + = active, no number; [ ] = dose if it differs, or a comment. The entries come from a sample that favours hits as a whole. Unless noted, the call rests on the fitted dose curve; in most records, active means well fitted curve in the direction sought with a large enough effect; inconclusive means small, poorly fitted or top-dose-only effect, or another doubt; inactive means no such curve, though single readings can be large; an effect the other way counts as inactive or inconclusive.

SMILES	Tb PYK inh	RE007 growth inh	Shiga inhibitor	LmPK inh	FBPA Giardia inh	Cycloheximide cs
CC(=O)c1csc(-c2ccccc2)n1	-0.1%	-12.7%	41.1*	-5.6%	3.9%	15.9*
CC1=Nc2cc(C(=O)O)ccc2Sc2ccc(C)cc21	28.4%	2.8%	35.5	-1.6%[11.5 µM]	29.8%	20.1*
COc1ccc(-c2cc(C(F)(F)F)n3nc(C(=O)NCCCn4ccnc4)cc3n2)cc1	2.0%	-24.0%	14.5	-6.3%	6.5%	22.9*
O=C(Oc1ccc(-c2cnc3ccccc3n2)cc1)c1cccc([N+](=O)[O-])c1	-10.3%	-3.0%	41.4*	-2.9%	-2.9%	25.6*
CCCCCC(=O)/C=C/[C@H]1[C@H](O)CC(=O)[C@@H]1C/C=C\CCCC(=O)O	nt	nt	nt	nt	2.1%	nt
C/C(=N/Nc1nc(C)cc(-c2ccccc2)n1)c1ccco1	0.9%	-22.2%	56.0	-0.9%	-3.5%	20.8*
O=c1oc2ccccc2c2c1C1O[C@](c3ccsc3)(Cc3ccccc31)O2	nt	nt	i	-5.0%[11.5 µM]	18.1%[12.9 µM]	4.9
COc1ccc(C(=O)CNc2ccccc2Br)cc1	10.5%	0.9%	73.7*	-2.0%	4.5%	41.1*
COc1ccc(OC)c(-c2csc(NC(=O)C3COc4ccccc4O3)n2)c1 (centres undefined)	-9.2%	0.6%	-8.2	2.9%	-7.2%	-2.8
COc1ccc(C(=O)c2ccc(O)cc2)c(O)c1O	nt	nt	nt	nt	22.3µM*	nt
COC(=O)c1cccc(NC(=O)c2cccnc2)c1	5.3%	-8.3%	-20.6	-0.7%	nt	1.6
CC(c1ccco1)N(C(=O)c1ccc(Cl)s1)c1ccccn1 (centres undefined)	-0.9%	-13.1%	42.8*	1.6%	0.0%	18.6*
CC(=O)Nc1ccc(C(=O)N/C(=C/c2ccccc2)C(=O)Nc2cccc(C(=O)O)c2)cc1	-3.3%	7.0%	1.1	0.9%	2.7%	-3.1
COc1ccc(-n2ncc3c(NCCN4CCOCC4)ncnc32)cc1	-5.0%	-6.0%	46.5*	-14.6%	0.4%	34.0*
C=C(C)CSc1nc(N)c2c(C)c(C)sc2n1	2.5%	11.4%	47.7	1.0%	7.2%	18.9*
COc1ccc(NC(=O)c2ccco2)cc1NC(=O)COc1ccc(Cl)cc1C	3.5%	nt	nt	nt	nt	nt
Cc1ccc(/C=N/NC(=O)c2ccccc2OCc2cccc(Br)c2)o1	-5.8%	2.1%	-9.2	1.9%	-8.2%	15.2*
COc1cc(/C=C2\N=C(c3ccccc3)OC2=O)ccc1OC(C)=O	-5.8%	4.1%	-14.0	3.1%	5.1%	7.5*
Cc1nnc(CN(C)C(=O)c2cc(COc3ccc(F)cc3Cl)on2)o1	-3.6%	0.1%	93.1*	-2.2%	nt	38.0*
Clc1ccc(-c2noc(CCCc3ccccc3)n2)cc1	nt	5.8%[3.69 µM]	-5.0	-2.8%	8.1%	8.4

Screening data deposited in PubChem by National Center for Advancing Translational Sciences (NCATS).
